Rows were chosen to be rich in hits. Some 4.6% of all compounds tested hit in one or more screens of this group.
ADAM17 inh: ADAM17 inhibitors, primary screen, biochemical, QFRET | Disintegrin and metalloproteinase domain-containing protein 17 (Homo sapiens), P78536 | recombinant ADAM17, EDANS/DABCYL FRET peptide cleavage | inhibition, % at 6.95 µM | 370,000 compounds, 0.83% hits;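 active = inhibition above the mean of compounds lying between control limits plus 3 SD, set per campaign, cut at about 8.5% in these data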
FAS-TE inh: FAS thioesterase domain inhibitors, primary screen, biochemical, fluorescence intensity, uHTS; 360,000 compounds, 0.67% hits; Fatty acid synthase (Homo sapiens), P49327; inhibition, % at 15 µM; recombinant FAS-TE, OMFH fluorogenic substrate, fluorescence endpoint;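 active = compounds whose normalised, plate-corrected inhibition of enzyme fluorescence in the single-dose primary screen is 50% or more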
proKLK7 act: proKLK7 zymogen activators, primary screen, biochemical, fluorescence intensity; 370,000 compounds, 0.9% hits; activation, % at 7 µM; purified proKLK7, EDANS-DABCYL substrate fluorescence; 100% is mature enzyme control, 0% vehicle;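 active = activation above the mean of all tested compounds plus 3 SD, computed per campaign excluding outliers beyond control limits, cut at about 13% in these data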
ADAM10 inh: human ADAM10 inhibitors, primary screen, biochemical, QFRET, HTS; Disintegrin and metalloproteinase domain-containing protein 10 (Homo sapiens), O14672; recombinant ADAM10, EDANS/DABCYL FRET peptide cleavage, 3 h; inhibition, % at 7 µM; 370,000 compounds, 0.62% hits; AID 720582, 2013;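 active = inhibition above a per-campaign cutoff equal to the mean of compounds falling between control-based bounds plus 3 SD, cut at about 20% in these data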
Target sequence (O14672 214-748 limits assumed): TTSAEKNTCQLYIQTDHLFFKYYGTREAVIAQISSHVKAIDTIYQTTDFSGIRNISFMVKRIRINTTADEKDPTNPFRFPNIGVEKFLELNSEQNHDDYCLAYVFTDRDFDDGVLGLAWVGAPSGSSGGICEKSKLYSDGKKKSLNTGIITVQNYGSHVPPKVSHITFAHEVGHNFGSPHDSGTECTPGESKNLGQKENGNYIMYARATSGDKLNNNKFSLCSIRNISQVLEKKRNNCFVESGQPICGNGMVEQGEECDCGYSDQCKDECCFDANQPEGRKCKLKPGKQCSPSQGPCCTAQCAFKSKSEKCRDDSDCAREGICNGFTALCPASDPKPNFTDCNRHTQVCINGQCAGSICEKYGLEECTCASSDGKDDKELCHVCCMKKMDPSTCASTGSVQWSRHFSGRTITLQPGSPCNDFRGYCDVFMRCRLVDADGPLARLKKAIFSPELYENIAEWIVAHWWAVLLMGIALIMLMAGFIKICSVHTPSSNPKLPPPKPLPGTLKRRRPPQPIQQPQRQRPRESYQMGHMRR
NR3A LBD binder: binders of NR3A ligand-binding domain, primary screen, biophysical, differential scanning fluorimetry, uHTS. Glutamate receptor ionotropic, NMDA 3A (GRIN3A) ligand-binding domain. NR3A LBD differential scanning fluorimetry, Tm shift; 0% = protein alone, 100% = glycine-bound protein. Tm shift relative to glycine control, % at 25 µM. 340,000 compounds, 2.5% hits. AID 1259313, 2017;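 active = melting temperature shift of at least 10% of the positive control shift, at one fixed dose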
Numbers stand for hits; – = inactive; · = not tested or not shown.

SMILES	ADAM17 inh	FAS-TE inh	proKLK7 act	ADAM10 inh	NR3A LBD binder
COc1ccc(OC)c(NC(=O)c2ccccc2SC)c1	–	–	–	–	–
CN(Cc1ccccc1F)C(=O)C1CCC(CNS(=O)(=O)c2cccc3cccnc23)CC1 (stereo unspecified)	–	·	–	–	·
Cc1[nH]c2ccccc2c1CC(=O)Nc1ccc(Nc2cccnc2)c(-c2cc(C(F)(F)F)cc(C(F)(F)F)c2)c1	–	·	–	–	·
CCOc1ccc(OCC)c(NC(=O)CN2CCN(C(=O)c3ccco3)CC2)c1	–	–	–	–	–
Cc1cccc(/C=N/NC(=O)c2cc(-c3cccnc3)nc3c2c(C)nn3-c2ccccc2)c1	–	–	–	–	24
O=C(O)c1ccc(N/N=C/c2ccc(-c3cccc(Cl)c3)o2)cc1	–	–	–	–	–
CC(C)(C)C(=O)/C=C/c1ccc(Oc2ccccc2)cc1	–	–	–	–	10.3
Nc1nc(=S)[nH]c2c1C1(CCCC1)Cc1ccccc1-2	–	–	–	–	–
O=C(Nc1ccc(-c2noc(-c3ccccc3F)n2)cc1)c1cccs1	–	–	–	–	28.9
CCOc1ccc(/C=N/NC(=O)c2ccc(CSc3nc4ccccc4[nH]3)cc2)cc1	–	–	–	–	11
COc1ccc(CN2C(=O)CSCCC2(C)c2nnnn2-c2c(C)cccc2C)cc1 (stereo unspecified)	–	·	–	–	·
N#C/C(=C/c1ccccc1[N+](=O)[O-])c1nc(C2CC2)cs1	–	–	–	–	–
O=C(NCc1csc2ccc(Cl)cc12)Nc1ccccc1	–	–	–	–	23
Cc1coc2c1c(C)cc1oc(=O)c(CC(=O)N[C@@H](CC(C)C)C(=O)O)c(C)c12	–	–	–	–	–
Cc1nccc(-c2cccc(NC(=O)Nc3ccc(Cl)cc3)c2)n1	–	–	–	–	25
Oc1ccc(CNc2cccnc2)c2cccnc12	–	·	·	–	·
O=C(Oc1ccc(Br)cc1C(=S)N1CCCCC1)c1cc([N+](=O)[O-])cc([N+](=O)[O-])c1	·	53	·	·	–
Cc1ccc(S(=O)(=O)Nc2ccccc2CNc2ncc(Br)cc2Br)cc1	–	–	–	–	–
COc1ccc(-n2c(SCC(=O)N/N=C(/C)c3cccc(O)c3)nc3ccccc3c2=O)cc1	–	·	–	–	·
O=C(Nc1csnn1)c1csnn1	–	–	–	–	15.0
CC(C)(C)CC(C)(C)NC(=S)Nc1ccc(S(=O)(=O)N2CCOCC2)cc1	–	–	–	–	22
CC(=O)Nc1ccc(S(=O)(=O)Nc2nc3ccccc3nc2Nc2cccc(O)c2)cc1	–	–	–	–	19
O=C(Nc1ccc(Cl)c(Cl)c1)c1ccccc1	–	–	–	–	–
CN(CCOC(=O)c1cc2ccccc2o1)C1CN(Cc2cn(Cc3ccccc3F)nn2)S(=O)(=O)C1 (stereo unspecified)	–	·	–	–	·
COC(=O)c1sc(NC(=O)c2c(C)noc2C)nc1C	–	–	–	–	–
SMILES	ADAM17 inh	FAS-TE inh	proKLK7 act	ADAM10 inh	NR3A LBD binder
Nc1nn2c(C(F)(F)F)cc(=O)[nH]c2c1N=Nc1cccc(F)c1	·	–	·	·	21
Cc1noc(NS(=O)(=O)c2ccc(NC(=O)Nc3ccc(Cl)c(Cl)c3)cc2)c1C	–	–	–	–	36
Cc1ccccc1NCC(=O)N/N=C\C=C\c1cccc([N+](=O)[O-])c1	–	–	–	–	15
CCS(=O)(=O)Nc1ccc2c(c1)C(=O)N(C)[C@@H]1CC[C@H](CC(=O)NCCCN3CCOCC3)O[C@H]1CO2	–	·	–	–	·
COC(=O)[C@]12C[C@H](CC(=O)N3CCN(C(=O)c4ccco4)CC3)C(=O)N(CCc3ccc(OC)c(OC)c3)C1=C[C@H](C(C)C)O[C@@H]2C1CC1	–	·	–	–	·
Cc1cc(C(=O)CSc2nc3ccccc3[nH]2)c(C)n1Cc1ccco1	–	–	–	–	13
O=C(Nc1ccc(Oc2ccc(NC(=O)Nc3ccccc3Cl)cc2)cc1)Nc1ccccc1Cl	–	–	–	–	22
O=C(Nc1nc2ccc(SC(F)F)cc2s1)c1ccc(NS(=O)(=O)c2ccc(F)c(F)c2)cc1	–	–	–	–	47.1
COc1ccccc1-n1c(SCC(=O)Nc2ccccc2C)nc(O)cc1=O	–	–	–	–	–
CC(C)(C)NC(=O)c1nc2nc(-c3ccccc3)cc(C(F)(F)F)n2n1	–	–	–	–	–
Cc1cc(N2CCN(CCO)CC2)n2nc(C)nc2n1	–	·	–	–	·
Cc1cc(C)cc(N2C(=O)CC(N3CCOCC3)C2=O)c1 (stereo unspecified)	–	–	–	–	11
COc1cc(/C=N/NC(=O)C(Cc2c[nH]c3ccccc23)NC(=O)OCC(C)C)cc([N+](=O)[O-])c1O (stereo unspecified)	–	–	–	–	–
Cc1ccc(NC(=O)C2SC(=Nc3ccccc3)C(C(=O)Nc3ccc(Cl)cc3)=C2N)cc1 (stereo unspecified)	·	–	·	·	17
CC1(C)CC(=O)C2=C(C1)N(CCN1CCOCC1)C1=C(C(=O)CC(C)(C)C1)C2c1ccc(Cl)c([N+](=O)[O-])c1	–	–	–	–	–
CCC(=O)N1CCc2cc(Br)c(S(=O)(=O)NCCCN(CC)Cc3ccccc3)cc21	–	·	–	–	·
O=C(Cc1ccc(Cl)cc1)OCc1nnc(-c2ccccc2)o1	–	–	–	–	–
CC(C)[C@H](NC(=O)[C@@H](N)Cc1ccccc1)C(=O)N1CCC2CCN(Cc3ccccc3)CC21 (stereo partly specified)	–	·	–	–	·
COc1cccc(N2CCN(C(=O)COc3cc(=O)n(C)c4ccccc34)CC2)c1	–	·	–	–	·
C=CCN(CC#CCN(C)C(=O)c1cccn1C(=O)OC(C)(C)C)Cc1ccc(OC)cc1OC	–	·	–	–	·
Oc1nc(Nc2ccc(Cl)cc2Cl)sc1/C=C1\C=Nc2ccccc21	–	–	–	–	23
Cc1c(C(=O)N2CCc3ccccc32)oc2ccccc12	–	–	–	–	14
O=C(O)/C=C/c1ccc(Oc2ncccn2)cc1	–	–	–	–	–
COc1ccc(OC)c(S(=O)(=O)N2CCC(C(=O)N3CCN(C4CCCCC4)CC3)CC2)c1	–	·	–	–	·
COC(=O)/C=C1/SC(=NC(=O)c2cccc([N+](=O)[O-])c2)NC1=O	–	–	–	–	15
CC1Cc2ccccc2N1S(=O)(=O)c1cccc(C(=O)NCCCO)c1 (stereo unspecified)	–	–	–	–	–
CCC1(CC)Cc2ccccc2-c2nc(NCCCO)[nH]c(=O)c21	–	–	–	–	–
CCCN1CCS(=O)(=O)N(Cc2cn(Cc3ccccc3)nn2)C(C(=O)OC)C1 (stereo unspecified)	–	·	–	–	·
O=C(NC1CCCCN(Cc2ccc(Cl)cc2)C1=O)c1ccc(F)c(F)c1 (stereo unspecified)	–	·	–	–	·

Screens: PubChem, several laboratories
